PubChem BioAssay (Tox21)
Where “and” joins values, the source holds several entries; their conditions need not be identical. Identical values can stand only once. Records with an inconclusive call do not appear. Some structures have more than one record in an assay (separate samples or runs), and their calls can disagree. Calls of active or inactive are those of the source. Unless noted, calls follow the shape of the full dose curve.

Legend:
[1] = Nuclear factor erythroid 2-related factor 2/antioxidant responsive element (Nrf2/ARE) small molecule agonists: qHTS cell viability counter screen in human keratinocytes (AID 1919968; active = well fitted curve in the direction sought with a large enough effect in the repeat runs; an effect the other way counts as inactive or inconclusive; also: nearly all actives have a fitted effect of over 55% in size; also: potency is read from the fitted curve at half-maximal effect)
Summary of the method: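 Cells of the KeratinoSens line were plated at 1,500 per well and left for 5 h before compound transfer from DMSO stocks. After a 23 h incubation (37 C, 5% CO2), CellTiter-Fluor was added. Signal was taken as fluorescence intensity 1 h later.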

[2] = biological target: Gonadotropin-releasing hormone receptor (Homo sapiens) (UniProt P30968); assay: Human gonadotropin-releasing hormone receptor (GnRHR) small molecule agonists, calcium flux assay in GnRHR-HEK293 cells (AID 1920063); also: nearly all actives have a fitted effect of over 35% in size
Chain of Gonadotropin-releasing hormone receptor (Homo sapiens) (P30968 whole entry, looked up): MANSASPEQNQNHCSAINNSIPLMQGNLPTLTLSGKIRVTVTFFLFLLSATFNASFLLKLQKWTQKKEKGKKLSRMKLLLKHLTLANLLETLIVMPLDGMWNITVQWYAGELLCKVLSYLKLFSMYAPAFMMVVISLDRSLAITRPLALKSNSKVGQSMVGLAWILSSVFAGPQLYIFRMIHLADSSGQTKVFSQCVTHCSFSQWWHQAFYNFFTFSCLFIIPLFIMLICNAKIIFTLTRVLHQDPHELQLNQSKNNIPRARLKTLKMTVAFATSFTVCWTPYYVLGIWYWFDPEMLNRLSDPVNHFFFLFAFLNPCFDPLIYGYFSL
Summary of the method: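 Compounds dissolved in DMSO are pin-transferred onto dye-loaded GnRHR-HEK293 cells, which were seeded 18 h before at 37 C/5% CO2. Calcium signal is read as fluorescence intensity at 1 s intervals for 3 min.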

[3] = biological target: KiSS-1 receptor (Homo sapiens) (UniProt Q969F8); assay: Human kisspeptin (KISS1R) small molecule agonists, calcium flux assay in KISS1R-HEK293 cells (AID 1920064; active = well fitted curve in the direction sought with a large enough effect in the repeat runs; an effect the other way counts as inactive or inconclusive)
Chain of KiSS-1 receptor (Homo sapiens) (Q969F8 whole entry, looked up): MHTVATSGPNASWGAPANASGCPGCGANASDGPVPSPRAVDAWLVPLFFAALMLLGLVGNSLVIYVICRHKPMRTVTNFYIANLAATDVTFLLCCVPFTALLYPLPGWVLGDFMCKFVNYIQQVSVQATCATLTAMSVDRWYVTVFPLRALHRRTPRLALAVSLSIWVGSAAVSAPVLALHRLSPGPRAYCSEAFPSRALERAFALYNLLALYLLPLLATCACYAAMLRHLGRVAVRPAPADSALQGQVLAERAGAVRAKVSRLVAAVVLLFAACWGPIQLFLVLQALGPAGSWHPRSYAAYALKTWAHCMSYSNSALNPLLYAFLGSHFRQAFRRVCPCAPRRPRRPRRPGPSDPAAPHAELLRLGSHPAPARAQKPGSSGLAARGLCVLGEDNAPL
Summary of the method: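 Cell line: HEK293, stable human KISS1R. Dye loading 1 h at 37 C after 18 h culture. Read: kinetic fluorescence, 480/540 nm, 3 min at 1 s intervals.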

[4] = p53 small molecule agonists, cell-based qHTS assay with human liver microsomes (AID 1963577);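 also: p53 response element beta-lactamase reporter cells with liver microsomes plus NADPH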
Summary of the method: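 16 h, 37 C exposure of p53RE-bla cells to compounds with human liver microsomes and NADPH (0.5 mg/mL final each); detection via LiveBLAzer mixture, 2 h dark at room temperature.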

[5] = p53 small molecule agonists, cell-based qHTS assay with rat liver microsomes (AID 1963578)
Summary of the method: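 With rat liver microsomes and NADPH present (0.5 mg/mL final each), p53RE-bla cells are treated with compound for 16 h at 37 C. LiveBLAzer detection mixture is then applied for 2 h at room temperature in the dark.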

[6] = p53 small molecule agonists, cell-based qHTS assay with human liver microsomes: qHTS cell viability counter screen (AID 1963579); also: nearly all actives have a fitted effect of over 45% in size
Summary of the method: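 In this multiplexed counter screen, the reporter plates were subsequently treated with CellTiter-Glo so that cell viability, reflected by luminescence, could be recorded for p53RE-bla cells dosed 16 h with compounds under microsomal activation (HLM and NADPH).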

[7] = p53 small molecule agonists, cell-based qHTS assay with rat liver microsomes: qHTS cell viability counter screen (AID 1963580); also: nearly all actives have a fitted effect of over 45% in size
Summary of the method: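 Rat liver microsome (0.5 mg/mL final) and NADPH (0.5 mg/mL final) co-incubation with compounds for 16 h at 37 C on HCT-116 p53RE-bla cells; cytotoxicity taken from intracellular ATP luminescence.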

[8] = p53 small molecule agonists, cell-based qHTS assay: qHTS cell viability counter screen (AID 1963581); also: nearly all actives have a fitted effect of over 45% in size
Summary of the method: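 ATP content measured by luminescence in HCT-116 p53RE-bla cells treated 16 h at 37 C, same wells as the reporter screen.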

[9] = p53 small molecule agonists, cell-based qHTS assay (AID 1963582; active = well fitted activation curve with a large enough effect in the signal ratio in the repeat runs, not every such curve was filed as active; the % refers to the signal ratio)
Summary of the method: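 16 h compound exposure (37 C) of p53 response element–bla cells, preceded by 5 h recovery at 37 C/5% CO2; read-out via LiveBLAzer B/G FRET substrate, 2 h RT, fluorescence intensity.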

[10] = biological target: 5-hydroxytryptamine receptor 2A (Homo sapiens) (UniProt P28223); assay: 5-hydroxytryptamine receptor 2A (HTR2A) small molecule agonists, cell-based qHTS assay (AID 1963587); also: nearly all actives have a fitted effect of over 30% in size
Chain of 5-hydroxytryptamine receptor 2A (Homo sapiens) (P28223 whole entry, looked up): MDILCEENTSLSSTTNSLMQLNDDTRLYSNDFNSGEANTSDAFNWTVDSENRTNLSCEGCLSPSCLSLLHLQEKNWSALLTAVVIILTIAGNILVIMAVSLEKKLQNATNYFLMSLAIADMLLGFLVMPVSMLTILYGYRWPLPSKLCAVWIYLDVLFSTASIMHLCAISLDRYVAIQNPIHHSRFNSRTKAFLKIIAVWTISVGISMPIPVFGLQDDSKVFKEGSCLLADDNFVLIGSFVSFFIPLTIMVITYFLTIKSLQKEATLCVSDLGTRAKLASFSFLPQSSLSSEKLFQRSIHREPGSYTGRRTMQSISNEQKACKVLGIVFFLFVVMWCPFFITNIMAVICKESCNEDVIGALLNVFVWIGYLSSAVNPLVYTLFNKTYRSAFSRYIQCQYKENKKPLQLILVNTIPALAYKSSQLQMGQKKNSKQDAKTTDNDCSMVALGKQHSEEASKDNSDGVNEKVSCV
Summary of the method: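 Kinetic calcium-flux fluorescence (2 min, 1 sec intervals) after compound addition in agonist mode. HTR2A-CHO cells were cultured 18 h, then dye-loaded 1 h at 37 C.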

[11] = biological target: Muscarinic acetylcholine receptor M1 (Homo sapiens) (UniProt P11229); assay: Cholinergic receptor muscarinic 1 (CHRM1) small molecule agonists, cell-based qHTS assay (AID 1963589); also: nearly all actives have a fitted effect of over 35% in size
Chain of Muscarinic acetylcholine receptor M1 (Homo sapiens) (P11229 whole entry, looked up): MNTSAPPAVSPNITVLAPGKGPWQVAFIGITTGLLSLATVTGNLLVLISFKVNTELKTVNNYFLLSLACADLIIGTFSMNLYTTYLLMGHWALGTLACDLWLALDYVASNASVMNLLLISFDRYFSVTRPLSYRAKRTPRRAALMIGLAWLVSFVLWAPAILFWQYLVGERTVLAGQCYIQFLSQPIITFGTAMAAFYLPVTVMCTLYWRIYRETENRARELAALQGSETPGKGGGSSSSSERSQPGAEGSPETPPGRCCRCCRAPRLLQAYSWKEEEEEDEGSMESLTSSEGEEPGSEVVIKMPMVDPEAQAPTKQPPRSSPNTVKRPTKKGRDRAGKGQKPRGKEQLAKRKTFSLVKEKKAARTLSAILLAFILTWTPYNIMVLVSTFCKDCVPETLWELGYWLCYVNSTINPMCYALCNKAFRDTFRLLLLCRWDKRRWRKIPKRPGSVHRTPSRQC
Summary of the method: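 Homogeneous fluorescence calcium flux, agonist mode. Human M1-expressing CHO cells; compound dosed at 15 concentrations, three independent runs; signal sampled every 1 sec.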

[12] = cAMP Responsive Elements (CRE) small molecule agonists, cell-based qHTS assay (AID 1963590)
Summary of the method: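 HEK 293T cells stably bearing CRE-bla were plated at 2,000 cells per well and rested 18 h. Compounds, positive controls or DMSO were added for 3 h at 37 C. LiveBLAzer B/G substrate was then loaded for 2 h at room temperature.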

[13] = cAMP Responsive Elements (CRE) small molecule antagonists, cell-based qHTS assay (AID 1963591; active = well fitted inhibition curve with a large enough effect in the signal ratio in the repeat runs, not every such curve was filed as active; the % refers to the signal ratio)
Summary of the method: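 First, CRE-bla HEK293T cells settled 18 h at 37 C. Next, compound and 0.25 uM final NKH477 were applied for 3 h. Last, LiveBLAzer B/G substrate was loaded for 2 h at room temperature.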

[14] = biological target: Beta-2 adrenergic receptor (Homo sapiens) (UniProt P07550); assay: Adrenergic beta2 receptor (ADRB2) small molecule antagonists, cell-based qHTS assay (AID 1963592); also: series mostly up to about 92 µM; nearly all actives have a fitted effect of over 50% in size
Chain of Beta-2 adrenergic receptor (Homo sapiens) (P07550 whole entry, looked up): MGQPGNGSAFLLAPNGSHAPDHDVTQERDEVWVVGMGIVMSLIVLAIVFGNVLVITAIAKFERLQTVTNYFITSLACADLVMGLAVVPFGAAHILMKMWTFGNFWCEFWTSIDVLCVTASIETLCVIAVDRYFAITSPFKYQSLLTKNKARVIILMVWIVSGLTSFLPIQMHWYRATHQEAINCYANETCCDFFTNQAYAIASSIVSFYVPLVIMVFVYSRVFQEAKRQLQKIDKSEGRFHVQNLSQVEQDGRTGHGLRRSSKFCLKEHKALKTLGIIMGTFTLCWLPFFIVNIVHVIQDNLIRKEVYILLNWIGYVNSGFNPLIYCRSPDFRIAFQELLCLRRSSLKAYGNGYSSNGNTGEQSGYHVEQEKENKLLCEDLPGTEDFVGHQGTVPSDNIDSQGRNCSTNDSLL
Summary of the method: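 Assay format: CHO-ADRB2 cells, 18-20hr seeding at 37C/5% CO2, then compound plus 1nM isoproterenol agonist mix for 0.5hr RT. Homogeneous time-resolved fluorescence cAMP detection after 1hr, expressed as 665/615 nm ratio.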

[15] = biological target: Beta-2 adrenergic receptor (Homo sapiens) (UniProt P07550); assay: Adrenergic beta2 receptor (ADRB2) small molecule agonists, cell-based qHTS assay (AID 1963593);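 also: CHO cells stably overexpressing human ADRB2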
Summary of the method: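 CHO cells stably over-expressing ADRB2 were plated overnight at 37C, then dosed with compounds plus a stimulation mix containing 100uM IBMX and 25uM Ro-20-1724 for 0.5hr at room temperature. cAMP was measured by HTRF competition, 1hr.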

[16] = biological target: D(2) dopamine receptor (Homo sapiens) (UniProt P14416); assay: Dopamine D2 receptor (DRD2) small molecule agonists, cell-based qHTS assay (AID 1963594); also: nearly all actives have a fitted effect of over 35% in size
Chain of D(2) dopamine receptor (Homo sapiens) (P14416 whole entry, looked up): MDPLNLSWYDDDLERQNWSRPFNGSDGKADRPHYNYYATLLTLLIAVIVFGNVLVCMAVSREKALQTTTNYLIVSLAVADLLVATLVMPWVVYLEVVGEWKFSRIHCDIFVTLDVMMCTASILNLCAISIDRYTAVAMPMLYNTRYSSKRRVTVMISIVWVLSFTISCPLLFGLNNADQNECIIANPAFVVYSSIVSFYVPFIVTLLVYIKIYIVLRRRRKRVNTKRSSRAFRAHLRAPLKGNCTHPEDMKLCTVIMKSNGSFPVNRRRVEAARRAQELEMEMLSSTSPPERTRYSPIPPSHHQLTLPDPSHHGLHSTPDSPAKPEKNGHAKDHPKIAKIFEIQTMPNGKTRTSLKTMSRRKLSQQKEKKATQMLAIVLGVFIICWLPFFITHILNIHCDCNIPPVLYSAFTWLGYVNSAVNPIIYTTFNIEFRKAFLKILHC
Summary of the method: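 cAMP accumulation in DRD2-HEK293 cells measured by HTRF after 1 h detection; compounds added 10 min before NKH477 (200nM […]) forskolin-analogue stimulation, 30 min at room temperature, with Ro20-1724 present at 0.1 mM final.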

[17] = biological target: D(2) dopamine receptor (Homo sapiens) (UniProt P14416); assay: Dopamine D2 receptor (DRD2) small molecule antagonists, cell-based qHTS assay (AID 1963595; active = well fitted inhibition curve with a large enough effect in the signal ratio in the repeat runs, with a control signal flat; the % refers to the signal ratio)
Summary of the method: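 Human DRD2 antagonist qHTS measuring cAMP by HTRF. The cells are exposed to compound for 10 min, then to NKH477 (200 nM) and quinpirole (12 nM) for 30 min at RT, with Ro20-1724 (0.1 mM) present throughout.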

[18] = biological target: Muscarinic acetylcholine receptor M1 (Homo sapiens) (UniProt P11229); assay: Cholinergic receptor muscarinic 1 (CHRM1) small molecule antagonists, cell-based qHTS assay (AID 1963588); also: nearly all actives have a fitted effect of over 40% in size; also: potency is read from the fitted curve at half-maximal effect
Summary of the method: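 Compounds were tested at 15 concentrations in three independent runs. Dye-loaded CHRM1-CHO cells were exposed 5 min at room temperature before stimulation by acetylcholine added at 50nM. Intracellular calcium was read kinetically on FDSS for 3 min.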

[19] = G protein-coupled receptor (GPCR) small molecule agonists, calcium flux assay: HEK293 wild type cell line counter screen (AID 1920065)
Summary of the method: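 Tox21 10K compounds, 15 concentrations each in triplicate, pin-transferred in DMSO onto dye-loaded cells; kinetic read at 480/540 nm for 3 min, 1 s intervals.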

[20] = biological target: 5-hydroxytryptamine receptor 2A (Homo sapiens) (UniProt P28223); assay: 5-hydroxytryptamine receptor 2A (HTR2A) small molecule antagonists, cell-based qHTS assay (AID 1963586); also: nearly all actives have a fitted effect of over 45% in size; also: potency is read from the fitted curve at half-maximal effect
Summary of the method: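 CHO cells stably expressing human HTR2A were plated for 18 h at 37 C, then loaded with calcium dye for 1 h. Compounds were preincubated 5 min at room temperature before DOI (4 nM solution) was added. Kinetic fluorescence was read for 3 min.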

Measured: Potency

C/C(=C(/OCCOc1ccc(Cl)cc1)c1ccc(Cl)cc1Cl)n1ccnc1
active: [1] 13.3 µM
not listed: [18] | [19] | [20]
inactive: all other assays above

Cc1nn(C)c(Oc2ccccc2)c1/C=N/OCc1ccc(C(=O)OC(C)(C)C)cc1
inactive: [1] | [2] | [3] | [5] | [6] | [8] | [10] | [18] | [11] | [14] | [16]

Cc1ccccn1
not listed: [2]
inactive: all other assays above

COC(=O)/C=C(\C)CCC=C(C)C
not listed: [3] | [5] | [15] | [20]
inactive: all other assays above

CCCC/C=C/CCCCO
not listed: [3] | [7] | [8]
inactive: all other assays above

CCN1CCOCC1
not listed: [2]
inactive: all other assays above

O=C(c1ccccc1)c1ccc(O)cc1O
19.2 µM (active) and inactive: [18]
active: [20] 38.2 µM and 33.4 µM
not listed: [3] | [9] | [12]
inactive: all other assays above
